Assay outcomes deposited in PubChem by SRMLSC.
Spn PMK inh: S. pneumoniae PMK inhibition. purified PMK, PK/LDH-coupled NADH absorbance 340 nm. inhibition, % at 10 µM. 65,000 tested, 0.49% active. AID 539;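 active means top-ranked compounds by inhibition in the single 10 µM screen, taking a fixed number of the strongest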;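 further: 0% = full reaction with DMSO carrier and 100% = background rate without enzyme reaction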
DPM-DC inhibit: inhibitors of Streptococcus pneumoniae diphosphomevalonate decarboxylase; 65,000 tested, 0.49% active; calls only at 10 µM; purified DPM-DC, PK/LDH coupled NADH fluorescence;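 active means the 320 compounds with the highest percent inhibition in the single-dose primary screen, excluding strongly autofluorescent ones, cut at about 32% in these data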;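 further: kinetic rate of NADH fluorescence loss reporting ADP formed by the decarboxylase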
Spn MK inh: blocks S. pneumoniae mevalonate kinase | purified MK, PK/LDH-coupled NADH absorbance 340 nm | inhibition, % at 10 µM | 65,000 tested, 0.48% active | AID 555;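 active means ranked among the strongest by inhibition in the single 10 µM screen, a fixed top-ranked set picked for dose follow-up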
NADH enzymes: inhibition of NAD/NADH coupling enzymes, library profiling; coupled PK/LDH NADH assays, four targets; IC50, µM (highest dose often 10 µM), without a hit: at the highest dose inhibition; 65,000 tested, 0.02% active;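 active means single-dose screening hits from any of four coupled enzyme assays that gave an IC50 when retested across doses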;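 further: the DPM-DC format reads NADH fluorescence rather than 340 nm absorbance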
The depositor's hits bear a star; [ ] = dose if it differs, or a comment. A selection: hits, their analogues and other compounds. The true share with any hit is near 1.3%.

Screening CCOC(=O)c1cc2c(cn1)[nH]c1ccccc12 returned Spn PMK inh 9.0, DPM-DC inhibit active[fluoresces], Spn MK inh 9.0 and NADH enzymes 6.0%.
[O-][n+]1onc2c1CCC1N(O)CCC21O (stereo not given) was read as Spn PMK inh 0.0, DPM-DC inhibit inactive, Spn MK inh 0.0 and NADH enzymes 0.0%.
COc1ccc(-c2cc(C(F)(F)F)n3nc(C(=O)N4CCC5(CC4)OCCO5)cc3n2)cc1OC was read as Spn PMK inh 9.0, DPM-DC inhibit active, Spn MK inh 5.0 and NADH enzymes 23.0%.
CCn1nc(-c2ccccc2)nc2c(=O)n(C)c(=O)nc1-2 was read as Spn PMK inh 11.0, DPM-DC inhibit active, Spn MK inh 11.0 and NADH enzymes 32.8µM*.
O=c1c2ccccc2[se]n1-c1ccccc1 was read as Spn PMK inh 100.0*, DPM-DC inhibit active, Spn MK inh 72.0* and NADH enzymes 55.5µM*.
CCC(C)N1C(=O)NC(=O)C2(Cc3cc(C)ccc3N(C)C2)C1=O (stereo not given) was read as Spn PMK inh 5.0, DPM-DC inhibit inactive, Spn MK inh 8.0 and NADH enzymes 4.0%.
Screening COc1cc(C)c(CN2CCN(c3ccccc3)CC2)cc1C returned Spn PMK inh 8.0, DPM-DC inhibit inactive, Spn MK inh 49.0* and NADH enzymes 19.0%.
`Oc1ccc(Br)cc1CN1CCN(c2ccccc2)CC1` gave Spn PMK inh 0.0, DPM-DC inhibit inactive, Spn MK inh 3.0 and NADH enzymes 1.0%.
`CCCCn1c(O)c(C(C)=NC(Cc2c[nH]c3ccccc23)C(=O)OC)c(=O)[nH]c1=O` (stereo not given) gave Spn PMK inh 6.0, DPM-DC inhibit inactive, Spn MK inh 6.0 and NADH enzymes 2.0%.
O=C(c1cc2ccccn2n1)N1CCC2(CC1)OCCO2 was read as Spn PMK inh 8.0, DPM-DC inhibit inactive, Spn MK inh 0.0 and NADH enzymes 3.0%.
